Screening data: PubChem, National Center for Advancing Translational Sciences (NCATS)
RORgamma inh = ROR gamma (mouse) transcription inhibition; Drosophila S2 Gal4-RORgamma UAS-luciferase reporter, 20 h; Potency, µM (doses to about 53.6 µM), for inactives: at the highest dose activity change, negative = inhibition, usual class: inhibitors; 310,000 compounds, 5.4% hits; further: nearly all actives have a fitted effect of over 60% in size
Target sequence (P51450 whole entry, looked up, the tested form may be a part): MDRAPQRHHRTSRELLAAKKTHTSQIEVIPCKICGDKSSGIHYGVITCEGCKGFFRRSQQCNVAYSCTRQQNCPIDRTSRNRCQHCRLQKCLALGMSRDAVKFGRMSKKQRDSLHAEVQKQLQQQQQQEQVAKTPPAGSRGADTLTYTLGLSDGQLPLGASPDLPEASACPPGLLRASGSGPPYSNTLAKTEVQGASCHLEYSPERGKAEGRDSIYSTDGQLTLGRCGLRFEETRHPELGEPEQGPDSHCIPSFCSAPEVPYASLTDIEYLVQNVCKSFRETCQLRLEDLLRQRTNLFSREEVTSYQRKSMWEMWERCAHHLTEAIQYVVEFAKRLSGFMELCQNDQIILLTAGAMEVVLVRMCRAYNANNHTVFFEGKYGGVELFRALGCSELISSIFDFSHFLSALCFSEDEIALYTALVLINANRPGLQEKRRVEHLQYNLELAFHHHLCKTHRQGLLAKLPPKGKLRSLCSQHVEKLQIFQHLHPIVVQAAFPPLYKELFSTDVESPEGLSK
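Schneider cells (Drosophila), stable Gal4 DBD–ROR gamma + UAS-luc; 1 hr cmpd preincubation; Cu2+ induction 700 uM final; 20 hr ambient; luminescence.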
ELG1 DNA repair = inhibitors of ELG1-dependent DNA repair in HEK293T cells | HEK293T ELG1-luciferase reporter, luminescence, 16 h; DNA damage induced by 5-fluorouridine | Potency, µM (titrated, usually from 46.1 µM), inactives show at the top dose activity change, negative = inhibition, usual class: inhibitors | 330,000 compounds, 2.3% hits; further: nearly all actives have a fitted effect of over 55% in size
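Reporter activity after DNA damage by 5-fluorouridine is monitored. Compound-treated cells incubate 16 hr at 37 °C, then ONE-Glo is added for 30 min before luminescence reading.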
VP16 counter = Gal4-VP16 reporter inhibition counter-screen; Drosophila S2 Gal4-VP16 UAS-luciferase, luminescence, 20 h; 310,000 compounds, 3.5% hits; Potency, µM (doses to about 53.6 µM), without a hit: at the highest dose activity, negative = inhibition, most hits filed as inhibitors; AID 2546;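 further: Gal4-VP16 expression switched on by copper sulfate through the metallothionein promoter; nearly all actives have a fitted effect of over 50% in size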
DT40 TDP1 CPT = growth inhibition of DT40 Tdp1-/-;hTDP1 cells with camptothecin (screen for TDP1 inhibitors); chicken DT40 Tdp1-/-;hTDP1 cells + 20 nM CPT, ATP luminescence, 48 h; Potency, µM (top dose mostly 46.2 µM), for the others: at the highest dose activity change, negative = growth inhibition, usual class: inhibitors; 420,000 compounds, 12% hits; AID 686979; further: nearly all actives have a fitted effect of over 55% in size
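Cell growth measured by CellTiter-Glo luminescence after a minimum 48 h, 37 C compound exposure with 20 nM CPT in Tdp1-knockout DT40 cells stably expressing hTDP1, seeded 400/well; qHTS titration format.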
12-LOX inh = ALOX12 (human) lipoxygenase inhibition; purified 12hLO, xylenol orange hydroperoxide absorbance; Potency, µM (titrated, usually from 108 µM), inactives show at the top dose activity change, negative = inhibition, actives largely listed as inhibitors; 580,000 compounds, 1.1% hits; P18054; AID 1671190
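Hydroperoxide product was detected by ferrous iron/xylenol orange as the 573 to 405 nm absorbance ratio. Arachidonic acid at 40 uM (final) was turned over for 30 min at room temperature by 150 nM human 12hLO, pH 7.0 Hepes buffer, after 15 min compound preincubation.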
DT40 TDP1 no CPT = qHTS for Inhibitors of human tyrosyl-DNA phosphodiesterase 1 (TDP1): qHTS in cells in absence of CPT; DT40 Tdp1-/- hTDP1 cells, no CPT, ATP luminescence, 48 h; Potency, µM (doses to about 46.2 µM), for the others: at the top dose activity change, negative = growth inhibition, usual class: inhibitors; 420,000 compounds, 15% hits; AID 686978, 2013; further: nearly all actives have a fitted effect of over 55% in size
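No-CPT arm: Tdp1-/-;hTDP1 DT40 cells (400/well) plus compounds, incubated ≥48 hr at 37 °C. Readout CellTiter-Glo luminescence.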
An asterisk follows results filed as active; ? = inconclusive; . = no result shown; [ ] = dose if it differs, or a comment. Rows were chosen to be rich in hits. Some 15% of all compounds tested hit in one or more screens of this group. The call rests on the fitted dose curve; in most records, active means well fitted curve in the direction sought with a large enough effect; inconclusive means small, poorly fitted or top-dose-only effect, or another doubt; inactive means no such curve, though single readings can be large; an effect the other way counts as inactive or inconclusive. On the % scale 0 is the no-effect control and ±100 the full control effect; potency means the concentration at half of the fitted maximal effect.

SMILES	RORgamma inh	ELG1 DNA repair	VP16 counter	DT40 TDP1 CPT	12-LOX inh	DT40 TDP1 no CPT
Cc1cc(NC(=O)c2ccc(S(=O)(=O)N3CCOCC3)cc2)nc2c1c(=O)oc1ccccc12	-29%	3%	-2%	.	12%	.
CCCn1nc(C(=O)OCC(=O)N2CCCC2)c2ccccc2c1=O	.	.	.	.	14%	.
CCOc1ccc(N2C(N)=NC(N)=NC2(C)C)cc1	-5%	-27%	0%	?	0%	6.5µM*
CC(C)c1ccc(C(=O)NCCCNC(=O)c2cc3ccccc3[nH]2)cc1	.	.	.	.	-7%	.
O=C(COC(=O)CSc1ccc2ccccc2c1Br)NCc1ccco1	.	.	.	.	3%	.
CCNC(=O)NC(=O)CN(CC)c1cccc(C)c1	.	.	.	.	29%	.
COc1cccc(CN2CCC3(CCCO3)CCC2=O)c1 (stereo not drawn)	.	.	.	.	42%	.
Cc1ccsc1C(=O)N1CCN(c2cc(-c3ccc(Cl)cc3)[nH]n2)CC1	.	.	.	.	49%	.
O=C(N/N=C/c1c(O)ccc2ccccc12)c1[nH]ncc1Br	2.5µM*	?	4.5µM*	2.6µM*	?	4.6µM*
N#Cc1ccc(C(=O)NCc2coc(-c3cccs3)n2)cc1	.	.	.	.	-5%	.
N#C/C(=C\c1cccc([N+](=O)[O-])c1)C(=O)Nc1cccnc1	-2%	3%	5%	-2%	?	-12%
COc1ccc(Nc2nc(N)c([N+](=O)[O-])c(N3CCCC3)n2)cc1	15%	?	4%	?	4%	?
CN(C)C(=O)c1ccc(Cl)cc1	.	.	.	.	-11%	.
COc1ccc(N=C2O/C(=C/c3sc(=S)n(CC4CCCO4)c3O)N=C2C#N)cc1 (stereo not drawn)	-14%	-5%	10%	?	456%	29µM*
C=CCn1c(N2CCN(c3ccc(OC)cc3)CC2)nc2c1c(=O)n(C)c(=O)n2C	8%	16µM*	-10%[10 µM]	21µM*	1%	18µM*
CC(C)(C)OC(=O)C[C@@H]1C/C=C\C[C@@H](CC(=O)N(CCO)Cc2ccccc2)C(=O)N[C@@H](c2ccccc2)COC1=O	.	15µM*	.	?	-8%	23µM*
CCn1nc(C(=O)OCc2ccc3cc(OC)ccc3c2)c2ccccc2c1=O	.	.	.	.	4%	.
c1ccc(CCCCN2C(Nc3ccccc3)=NC[C@@H]2Cc2ccccc2)cc1	.	-14%	.	?	?	23µM*
CC1CCN(S(=O)(=O)c2ccc(C(=O)OC(C)C(=O)N(C)C3CCCCC3)cc2)CC1 (stereo not drawn)	.	8%	.	?	-27%	26µM*
CCCC[C@@H](CNC)NC[C@H](NCCCCC1CCCCC1)C(C)C	16µM*	-13%	?	6.5µM*	20%	5.2µM*
Cc1cccc(C)c1NC(=S)/C(=C(\[O-])c1cccs1)[n+]1ccccc1	?	3%	20µM*	-19%	-11%	?
COc1ccc(Cc2ncc3c(n2)CN(C(=O)C(CO)NC(C)=O)C3)cc1 (stereo not drawn)	.	.	.	.	2%	.
COc1ccc(CNc2ncnc3c2nc2n3CCCC2)cc1	.	.	.	?	-19%	-18%
COc1ccc2[nH]cc(CCNc3ccnc(-c4ccccc4Cl)n3)c2c1	-10%	.	3%	?	-36%	12µM*
CCN(CC)Cc1nc2c(c(=O)[nH]1)C1(CCCCC1)Cc1ccccc1-2	11µM*	-1%	11µM*	21µM*	12%	18µM*
SMILES	RORgamma inh	ELG1 DNA repair	VP16 counter	DT40 TDP1 CPT	12-LOX inh	DT40 TDP1 no CPT
Cc1ccc(N=Nc2ccc(C)cc2NC(=O)Nc2ccccc2F)cc1	10%	22%	?	?	16%	21µM*
O=C(Nc1cccs1)O[C@H]1COCCN(c2nc3ccccc3o2)C1	.	.	.	.	2%[176 µM]	.
Cc1oc(-c2ccc(Cl)cc2)nc1CN1CCC(C(=O)NCC2CCCO2)CC1 (stereo not drawn)	-17%	-1%	0%	-9%	-9%	-1%
CN(C)CCNC(=O)c1cccc2ccc(-c3ccc(-c4ccccc4)cc3)nc12	.	.	.	?	40µM*	?
Cc1ccc(S(=O)(=O)NN=C2C(=O)C3CCC2C3Cl)cc1 (stereo not drawn)	.	.	.	6%	10µM*	-2%
CC1S/C(=C(\C#N)C(=O)NCc2ccco2)N(Cc2ccco2)C1=O (stereo not drawn)	9%	-4%	2%	8.2µM*	-2%	?
CN(CC(=O)Nc1ccc(Cl)cc1)C(=O)c1sccc1-c1ccccc1	.	?	.	21µM*	-15%	?
CC(=O)Nc1cccc2ccc(O)cc12	.	.	.	-1%	?	-8%
Cc1cccc(C(=O)NNC(=O)C2CCCCC2)c1O	.	.	.	?	1%	23µM*
Cc1ccc(NC(=O)CN(C)C(=O)c2cccc(-n3cccc3)c2)cc1	.	4%	.	15%	35µM*	-4%
CC(C)N=c1scc(-c2cccs2)n1/N=C/c1ccc(O)c(O)c1O	?	?	?	13µM*	14µM*	13µM*
O=C(NC1CC1)C(NCc1ccc(F)cc1)c1ccc(F)cc1 (stereo not drawn)	.	.	.	.	15%	.
Cc1ccc(S(=O)(=O)Nc2cc(C)cn(Cc3ccccc3)c2=O)cc1	?	?	14µM*	21µM*	-6%	16µM*
COc1ccc(S(=O)(=O)Nc2cc(OC)c(NC(=O)c3ccco3)cc2OC)cc1	0%	?	12%	-18%	-22%	-29%
O=C(c1cc(-c2ccc(Cl)c(Cl)c2)on1)N1CCCCCC1	-21%	?	5%	?	-6%	-28%
CCc1cc(C(c2ccncc2)N2CCN(C)CC2)c(NC(=O)c2ccccc2)s1 (stereo not drawn)	13%	-24%	-13%	-18%	-20%	-33%
Cn1c(SCc2cc(Cl)c3c(c2)OCCO3)nnc1-c1cccnc1	.	.	.	.	3%	.
